Rows were chosen to be rich in hits. Some 7.8% of all compounds tested hit in one or more screens of this group.
Vaccinia mCherry: inhibitors of vaccinia virus infection (mCherry reporter signal) | Vaccinia virus mCherry reporter infection, fluorescence | Potency, µM (titrated, usually from 36.5 µM), inactives show at the top dose activity change, negative = inhibition, hits mostly inhibitors | hit rate 0.63% among 310,000; calls by dose curve; tested in A549 cells; further: potency means the concentration at half of the fitted maximal effect; nearly all actives have a fitted effect of over 35% in size
MARV entry inh: inhibitors of Marburg virus binding or cell entry; Marburg virus pseudotyped entry inhibition, cell reporter; Potency, µM (top dose mostly 37.8 µM), without a hit: at the top dose activity change, negative = inhibition, hits mostly inhibitors; hit rate 1.8% among 300,000; AID 540276; calls by dose curve; tested in HEK293 cells; further: potency means the concentration at half of the fitted maximal effect
HCMV inh: blocks human cytomegalovirus replication. hit rate 4.5% among 410,000. HFF cells, HCMV-luciferase reporter, 72 h; hits give low values. AID 1259415. activity change, negative = inhibition, % at 57.5 µM; in the data active means activity change below about -60%; inconclusive means no clear call, values can overlap the other calls; inactive means above about -39%
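Screen run at 2 compound doses on HFFs infected with reporter HCMV, MOI 1 PFU/cell. Luciferase activity from cell lysates at 72 h post infection gave inhibition relative to buffer-only and Salinomycin wells.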
Vaccinia Venus: inhibitors of vaccinia virus (Venus reporter); hit rate 0.46% among 330,000; Vaccinia virus Venus reporter expression, fluorescence; Potency, µM (top dose mostly 36.5 µM), inactives show top-dose activity change, negative = inhibition, actives largely listed as inhibitors; calls by dose curve; tested in A549 cells; further: potency means the concentration at half of the fitted maximal effect; nearly all actives have a fitted effect of over 30% in size
Lassa entry inh: blocks Lassa virus binding to or entry into cells. Lassa virus pseudotype entry inhibition, cell reporter. Potency, µM (doses to about 37.9 µM), for the others: top-dose activity change, negative = inhibition, usual class: inhibitors. hit rate 1.2% among 300,000. AID 540256; calls by dose curve; tested in HEK293 cells; further: potency means the concentration at half of the fitted maximal effect; nearly all actives have a fitted effect of over 50% in size
HCV inhibitor: blocks hepatitis C virus; hit rate 3.4% among 340,000; Huh7.5.1 HCVcc-Cre infection, luciferase reporter, 44 h; Potency, µM (top dose mostly 41.8 µM), for the others: top-dose activity change, negative = inhibition, hits mostly inhibitors; active means well fitted inhibition curve with a large enough effect; inconclusive means small, poorly fitted or top-dose-only effect, or another doubt; inactive means no such curve, though single readings can be large or run the other way; further: potency means the concentration at half of the fitted maximal effect
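Cells seeded at 1,000/well and cultured 4 h, then compounds added followed by HCVcc-Cre virus (~0.5 moi). After 44 h further culture, luciferase substrate was added, plates held 15 min at room temperature, and luminescence read for 15 sec.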
* = called active by the depositor; i = inactive; u = inconclusive; x = no result shown; ! = repeats disagree; [ ] = another dose, or the depositor's remark. On the % scale 0 is the no-effect control and ±100 the full control effect.

SMILES	Vaccinia mCherry	MARV entry inh	HCMV inh	Vaccinia Venus	Lassa entry inh	HCV inhibitor
c1ccc(-c2csc(Nc3ccc4c(c3)OCCO4)n2)cc1	-17%	u	54	-20%	10µM*	-15%
C/C=C(\C)C(=O)N[C@@H](c1ccccc1)[C@@H](O)C(=O)O[C@H]1C[C@@]2(O)[C@@H](OC(=O)c3ccccc3)C3[C@](C)(C(=O)[C@H](OC(C)=O)C(=C1C)C2(C)C)[C@H](O)C[C@H]1OC[C@@]31OC(C)=O (stereo not given in full)	-28%	x	-39	-22%	x	u
C/C(CC(=O)Nc1ccc(Cl)c(C(F)(F)F)c1)=N\NC(N)=S	18µM*	u	-27	u	u	6.3µM*
COCCSc1ccccc1C(=O)Nc1cc([N+](=O)[O-])ccc1OC	-6%	x	-12	-12%	x	7.9µM*
NC(=O)c1nsc(C(=O)N(c2cccc(O)c2)C(C(=O)NC2CCCC2)c2ccc(Cl)cc2)c1N (stereo not given)	-3%	1%[46.1 µM]	-6	-6%	-15%	-19%
COc1ccccc1NS(=O)(=O)c1cccc(NC(=O)c2ccc3ccccc3n2)c1	u	u	-79*	-18%	u	u
Cc1cc(/C=C(/C#N)c2nc3ccccc3[nH]2)c(C)n1-c1cc(C(=O)O)cc(C(=O)O)c1	i	14%[46.1 µM]	18	0%	19%[46.1 µM]	2%
COC(=O)C1=C(C)N(Cc2ccccc2)C(=O)N[C@H]1c1cccc(C(F)(F)F)c1	i	17%[14.2 µM]	-20	-26%	x	0.4µM*
CC(Oc1ccc(C(=O)c2ccccc2)cc1)C(=O)Nc1ccc(S(N)(=O)=O)cc1 (stereo not given)	-7%	u	-68*	-19%	-5%	u
COc1ccc(C[C@H]2COC(=O)[C@@H]2Cc2ccc(OC3OC(CO)C(O)C(O)C3O)c(OC)c2)cc1OC (stereo not given in full)	-21%	-44%	x	-16%	-13%	7.1µM*
O=C(CNC(=O)c1cccc(Br)c1)N/N=C/c1ccc[nH]1	-19%	6.3µM*	u	-16%	u	3.2µM*
COC(=O)c1cc(OC)c(OC)cc1NC(=O)c1ccc2c(c1)CCN2S(=O)(=O)c1ccccc1	-17%	u	6	-12%	0%[46.1 µM]	x
CC1CCN(Cc2c(C(=O)N/N=C/c3ccccc3O)nnn2-c2nonc2N)CC1	2µM*	3.2µM*	-95*	u	u	3.5µM*
COc1cccc(-c2nn3c(=O)cc(CN4CCN(S(=O)(=O)c5ccc(C)cc5)CC4)nc3s2)c1	-2%	x	18	-6%	4%[46.1 µM]	x
COCCNC(=O)/C(C#N)=C/C=C/c1ccccc1[N+](=O)[O-]	-10%	u	-96*	-10%	u	u
COc1ccc(C(=O)Nn2c(SCC(=O)NC3CCCCC3)nc3ccccc3c2=O)cc1	x	u	-3	x	u	4%
O=C(CCN1C(=O)/C(=C\c2ccccc2)SC1=S)N1CCCCC1	u	3%[46.1 µM]	-68*	-7%	0%	6%
CCOc1nc2ccccc2cc1C=O	-11%	3%[46.1 µM]	-73*	-7%	-5%	2%
C=C[C@@H]1c2cc(C)ccc2N(S(=O)(=O)c2ccc(C)cc2)[C@H](c2ccc(C(C)(F)F)cc2)C1(C#N)C#N	-12%	x	x	-6%	x	x
O=C(CSc1nc2ccsc2c(=O)n1Cc1ccc(C(=O)O)cc1)NCc1ccco1	-12%	1%	-26	-7%	3%	21%
CCOc1ccc(N=Nc2ccc(O)c3ncccc23)cc1	u	u	-87*	-15%	-20%[46.1 µM]	7.9µM*
Cc1ccc(S(=O)(=O)N(C)C)cc1NC(=O)C(C)NC(C)c1cccs1 (stereo not given)	-28%	-8%	9	-14%	-43%	7%
Cc1ccc(-c2cc(-c3ccccc3)[nH]c(=S)c2C#N)cc1	-11%	23%	-39	-9%	5%	3%
O=C(CN1CCCC1)Nc1ccc(-c2nc3cc(NC(=O)CN4CCCC4)ccc3o2)cc1	x	u	-100*	x	u	u
CC(=O)Nc1cccc(Nc2nc3ccccc3n3c(C)nnc23)c1	-16%	x	-25	-5%	12%[46.1 µM]	x
SMILES	Vaccinia mCherry	MARV entry inh	HCMV inh	Vaccinia Venus	Lassa entry inh	HCV inhibitor
CN1CCCC(CC2c3ccccc3Sc3ccccc32)C1 (stereo not given)	-18%	x	-27	-29%	x	2.8µM*
COc1cccc(C(O)c2nc(-c3ccc(N(C)C)cc3)cs2)c1 (stereo not given)	i	x	-35	-11%	x	x
Cc1sc2ncnc(N3CCC(C(=O)Nc4cc(S(C)(=O)=O)ccc4Cl)CC3)c2c1C	-10%	u	-33	-24%	-3%	u
CN(C)c1ccc(/C=C/c2cc[n+]([O-])cc2)cc1	x	-7%	x	x	x	x
Fc1ccc(N/N=C(/c2ccccc2)c2ccccn2)cc1	-16%	5%	-61*	-7%	9%	u
COc1cccc(F)c1-c1nc2ccccc2n1C(C(=O)Nc1c(C)cccc1C)c1ccccc1 (stereo not given)	x	x	-33	x	x	x
NC(=O)C1CCN(C2=C(Cl)C(=O)c3ccccc3C2=O)CC1	x	u	79	x	u	2.5µM*
CC(SCc1ccccc1)C(=O)N/N=C/c1cc2c(cc1Br)OCO2 (stereo not given)	-26%	u	-39	-20%	23µM*	-26%
C[C@@H]1CN([C@H](C)CO)C(=O)c2cc(Br)cnc2O[C@@H]1CN(C)C(=O)C1CCOCC1	-4%	x	13	-6%	x	x
Cc1ccc(NC(=O)CSc2nnc(-c3cc4occc4n3C)n2-c2ccccc2C)c(Cl)c1	-15%	x	-25	-15%	8%[46.1 µM]	x
CC(C)Cc1nc(SCC(=O)N2CCCCC2)c2c(=O)n(C)c(=O)n(C)c2n1	x	x	u	x	x	25µM*
C[C@H](c1ccccc1)N1C[C@@H](COCc2ccccc2)Oc2cccc(N3CCCCC3)c2S1(=O)=O	x	x	-93*	x	x	x
CCN(CC)CCN(C(=O)c1c(F)cccc1F)c1nc2cc(C)cc(C)c2s1	x	x	-22	x	x	10µM*
O=C(Nc1ccc(Cl)cc1Cl)c1cc(S(=O)(=O)N2CCc3ccccc32)ccc1F	-16%	x	102	-16%	10%[46.1 µM]	x
CCOc1ccc(CCNC(=O)c2ccc(-n3c(C)cc4c3CCCC4)cc2)cc1OCC	u	x	-85*	u	u	x
COc1cccc(CNC(=O)c2ccc3nc(N4CCCCC4)sc3c2)c1OC	-10%	3%[46.1 µM]	14	-13%	x	x
COc1cccc(N2CCN(C(=O)CC(NC(=O)c3ccccc3)c3ccccc3)CC2)c1 (stereo not given)	-20%	-20%	-26	-9%	13%	-4%
O=C1CCCC2=C1Sc1ccc(Cl)cc1N2	x	x	-27	x	x	11µM*
CCOc1ccc(-c2noc(CSc3nnc(Cc4ccccc4)n3-c3cccc(C)c3)n2)cc1	-22%	u	-25	-27%	u	x
COc1ccc(C(CCN2CCCC2)c2c(OC)cc(OC)c3c(-c4ccccc4)cc(=O)oc23)cc1 (stereo not given)	-17%	x	-23	u	x	-4%
CCN(c1cccc(C)c1)S(=O)(=O)c1c(C)nc2sc(C)cn2c1=O	-9%	x	-21	-12%	3%[46.1 µM]	x
C[C@@H]1C=CCC(=O)N[C@@H](c2ccccc2)[C@H](C)C=CCC(=O)N[C@@H]1c1ccccc1	x	12%[14.2 µM]	x	x	u	x
Nc1ccc(N2CCCCC2)c2nonc12	i	x	-67*	0%	x	-21%

Assay outcomes deposited in PubChem by National Center for Advancing Translational Sciences (NCATS).
